From PubChem
This is one part of a sample in which hits are shown more often than they occur.
Shiga toxin inh = blocks Shiga toxin action in Vero cells. Vero cells, Shiga toxin protein synthesis inhibition reporter. AID 2315. actives 9.2% (n = 290,000). inhibition, % at 38.7 µM; in the data active = inhibition mostly above about 28%, no sharp cut-off; inactive = mostly below about 43%
RE007 growth inh = less growth of the S. pombe RE007 Vpr strain. actives 0.21% (n = 360,000). AID 651644. Potency, µM (highest dose often 92.2 µM), actives largely listed as inhibitors. S. pombe RE007 Vpr strain, BacTiter-Glo ATP luminescence, 24 h; active = well fitted falling curve with a large enough effect; inconclusive = small, poorly fitted or top-dose-only effect; inactive = no such curve, though single readings can be large or run the other way; note: nearly all actives have a fitted effect of over 50% in size
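Fission yeast RE007 carrying one integrated HIV-1 vpr copy, seeded at OD 0.01 in PMG+AL medium with 23 nL pinned compound. Grown 24 h at 30 degrees; viability read by BacTiter-Glo luminescence after 5 min.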
LmPK inh = blocks Leishmania mexicana pyruvate kinase activity | Potency, µM (titrated, usually from 57.5 µM), most hits filed as inhibitors | purified LmPK, Kinase-Glo ATP luminescence, 1 h | Q27686 | actives 0.37% (n = 290,000)
Target sequence (Q27686 whole entry, looked up): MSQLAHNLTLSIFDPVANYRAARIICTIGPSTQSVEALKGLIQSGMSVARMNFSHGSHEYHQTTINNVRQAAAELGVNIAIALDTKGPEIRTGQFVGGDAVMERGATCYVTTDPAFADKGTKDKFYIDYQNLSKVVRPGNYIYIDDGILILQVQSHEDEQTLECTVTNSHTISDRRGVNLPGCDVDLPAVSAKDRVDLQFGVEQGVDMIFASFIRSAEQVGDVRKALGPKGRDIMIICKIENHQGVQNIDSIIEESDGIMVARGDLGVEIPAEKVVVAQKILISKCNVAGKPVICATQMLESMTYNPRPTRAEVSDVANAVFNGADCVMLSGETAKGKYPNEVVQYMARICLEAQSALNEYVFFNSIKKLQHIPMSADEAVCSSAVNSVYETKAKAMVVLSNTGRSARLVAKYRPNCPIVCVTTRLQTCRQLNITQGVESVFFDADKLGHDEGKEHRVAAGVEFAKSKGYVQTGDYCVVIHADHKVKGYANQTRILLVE
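Purified LmPK (0.1 nM) converted ADP (0.1 mM) to ATP with PEP (0.5 mM) in imidazole buffer pH 7.2 with KCl and MgCl2, 1 h at room temperature. ATP was read by Kinase-Glo luminescence; data normalized to uninhibited and no-enzyme controls.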
Giardia FBPA inh = blocks Giardia fructose-bisphosphate aldolase activity. actives 0.71% (n = 290,000). purified Giardia FBPA. Potency, µM (doses to about 59.6 µM), actives largely listed as inhibitors; note: nearly all actives have a fitted effect of over 55% in size
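40 nM FBPA preincubated 10 min at RT with compound (up to 57.5 uM final), then substrate plus GAPDH/TPI/NAD/arsenate coupling and diaphorase/resazurin added. Fluorescence read after 20 min at RT, 525/598 nm.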
Cycloheximide cs = affects cycloheximide protein synthesis inhibition readout, counter-screen | max response, % | cell reporter, cycloheximide protein synthesis inhibition counterscreen | actives 12% (n = 300,000); in the data active = max response mostly above about 13%, no sharp cut-off; inactive = mostly below about 14%; note: read at 38.3 µM for the half of the compounds with a filed dose
Tb PYK inh = inhibitors of Trypanosoma brucei pyruvate kinase | actives 0.12% (n = 410,000) | Q57TT1 | Potency, µM (titrated, usually from 76.8 µM), most hits filed as inhibitors | TbPYK enzyme, Kinase-Glo Plus ATP luminescence, 45 min; note: nearly all actives have a fitted effect of over 50% in size
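In this concentration-response screen, enzyme-free wells defined baseline while DMSO plates tracked drift. Each reaction combined TbPYK, substrate, compound and 130 uM ADP for 45 min at room temperature. Kinase-Glo Plus luminescence gave the signal.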
Hits are given with their value; - = inactive; ? = inconclusive; . = not tested or not shown; + = active, no number; [ ] = remark or other dose. Unless noted, calls come from the whole dose curve; as a rule, active = well fitted curve in the direction sought with a large enough effect; inconclusive = small, poorly fitted or top-dose-only effect, or another doubt; inactive = no such curve, though single readings can be large; an effect the other way counts as inactive or inconclusive.

SMILES | Shiga toxin inh | RE007 growth inh | LmPK inh | Giardia FBPA inh | Cycloheximide cs | Tb PYK inh
Cc1oc2cc(O)ccc2c(=O)c1Oc1ccc2ccccc2c1 | 38.1 | -[3.69 µM] | - | - | - | .
Cc1ccccc1Cn1cc(S(=O)(=O)c2ccc(Cl)cc2)c(=O)c2cc3c(cc21)OCO3 | . | . | . | . | . | -
O=C(Nc1ccc(Cl)cc1)NC1CCCCC1Cc1ccco1 (stereo unspecified) | - | - | - | - | - | -
CCC(C)(C)NC(=O)Cc1ccc(F)cc1 | - | - | - | - | - | -
O=C(c1c(F)cccc1F)N(Cc1ccccn1)C1CC1 | - | - | - | - | 23.8 | -
CCOC(=O)C(O)(c1ccc(NC(=O)c2ccc(Cl)c(Cl)c2)cc1)C(F)(F)F (stereo unspecified) | - | ? | - | - | - | -
CCC(C)NC(=S)Nc1ccc(C(=O)OC)cc1 (stereo unspecified) | 56 | - | - | - | 26 | -
CCCc1cc(C(N)=O)c(NC(=O)c2ccco2)s1 | + | - | - | - | 29 | -
Cc1cc2cc(NC(=O)c3ccco3)ccc2[nH]1 | 137 | - | - | ? | 61 | -
Cc1cccc(N(CC(=O)N(C)Cc2ccccc2)S(=O)(=O)c2ccccc2)c1C | . | . | . | . | . | -
O=C(CSc1nc(-c2ccccc2)no1)N1CCN(c2ccc(F)cc2)CC1 | . | . | . | . | . | -
CCCn1cnc2cc(NC(=O)c3cccs3)ccc21 | - | - | - | - | 29 | -
CCOC(=O)N1CCN(Cc2nc3cc(NC(=O)c4ccco4)ccc3n2CC)CC1 | - | - | - | - | 23 | -
CSc1cccc(NC(=O)COc2ccccc2)c1 | - | ? | - | - | 40.1 | ?
CC1CN=C(NC(=O)c2cccc([N+](=O)[O-])c2)S1 (stereo unspecified) | 26 | - | - | - | 28 | -
Cc1ccc(-c2cc(C(=O)N3CCN(S(=O)(=O)c4ccc(Br)s4)CC3)[nH]n2)c(C)c1 | . | . | . | . | . | -
COc1ccc(CNc2nc3c(c(=O)[nH]c(=O)n3C)n2CCCc2ccccc2)cc1 | - | - | - | - | - | -
COc1ccc(C(=O)c2sc3nc(-c4ccc(OC)cc4)ccc3c2N)cc1 | - | - | - | - | 22 | -
CCC(=NCc1ccco1)c1c(C(F)(F)F)[nH]n(-c2nc3ccccc3s2)c1=O | 52 | - | - | - | 45 | -
Cc1cccc(Nc2ccc(C(=O)N3CCOCC3)cn2)c1 | 65.6 | - | - | - | 46.1 | -
CCC(=NCc1ccccc1)c1c(C(F)(F)F)[nH]n(-c2nc3ccccc3s2)c1=O | - | -[3.69 µM] | - | - | 21 | .
CCOc1ccccc1NC(=O)Nc1cc2c(cc1N1CCCCC1)n(CC)c(=O)n2CC | . | . | . | . | . | -
CC1(C)CNC(=O)c2sc(N3CCCCC3)nc2C1 | - | - | - | - | 23.2 | -
COC(=O)c1sc(-c2ccc(Cl)cc2)cc1N | 80.5 | - | - | - | 65.8 | -
Cc1ccc(-c2cnc(C(O)c3cccc(Cl)c3)[nH]2)cc1 (stereo unspecified) | . | - | . | . | . | -
SMILES | Shiga toxin inh | RE007 growth inh | LmPK inh | Giardia FBPA inh | Cycloheximide cs | Tb PYK inh
COc1ccc(/C=N/Nc2nccnc2Cl)cc1 | - | ? | 7.1µM | - | 36 | ?
Cc1ccc(OCC(=O)O/N=C(\N)c2ccncc2)cc1C | 53.9 | - | - | - | 28.9 | -
N/C(=N\OC(=O)Cc1ccccc1)c1ccc([N+](=O)[O-])cc1 | 41.6 | - | - | - | 29.7 | -
COc1ccc(Cc2nnc(NC(=O)CS(=O)(=O)Cc3ccccc3)s2)cc1 | . | - | . | . | . | -
Cn1cc([N+](=O)[O-])c(C(=O)Nc2ccc3nc(-c4ccccc4)[nH]c3c2)n1 | 46.7 | - | - | - | 41.7 | -
COc1ccc(-c2n[nH]c3c2cnc2ccc(F)cc23)cc1 | . | . | . | . | . | -
COC(=O)c1sc(-c2cccs2)cc1N | 47.2 | - | - | - | 39.8 | -
CCC1=C(c2ccc(C)cc2)S(=O)(=O)N=C1N1CCC(C(=O)NCCCN2CCCCC2C)CC1 (stereo unspecified) | - | - | - | - | - | -
O=C(Nc1ccc(Cl)cc1)NC1CCCCNC1=O (stereo unspecified) | 46 | - | - | - | 28 | -
CCOC(=O)C(C#N)c1ccccn1 (stereo unspecified) | - | - | - | - | 29.4 | ?
Cc1cc(NC(=O)c2ccco2)ccc1-n1cnnn1 | 113 | - | - | . | 46 | -
COc1ccc(C(=O)NCc2cc3ccccc3n2C)cc1 | . | - | - | - | 29 | -
COc1cc(C=C(c2nc3ccccc3s2)c2nc3ccccc3s2)cc(OC)c1O | - | - | - | ? | 17 | -
Cc1cnc(-c2nnc(N(C)C(=O)c3ccccn3)s2)cn1 | - | . | - | - | - | .
Cc1ccc(NC(=O)COc2ccc(/C(N)=N/O)cc2)cc1C | 84.1 | - | - | - | - | -
CCc1cccc(NC(=O)CCc2nc3cccnc3n2-c2ccccc2)c1 | . | . | . | . | . | -
Cc1ccc(S(=O)(=O)N2CCOCC2)cc1NC(=O)CNCc1ccc(Cl)cc1Cl | . | - | . | . | . | -
Cc1ccc(-c2cc(-c3c(C)nn(C)c(=O)c3N)[nH]n2)cc1 | - | - | - | - | 26 | -
COc1ccc(C(=O)Oc2ccc(C)cc2)cc1S(=O)(=O)N1CCOCC1 | . | - | . | . | . | -
C=C1CCC[C@]2(C)C[C@H]3OC(=O)C(CNCCN(C)C)[C@H]3CC12 (stereo partly specified) | - | - | - | - | - | -
Cc1cc(=O)n(CC(=O)Nc2ccc(Cl)c(Cl)c2)c(-n2nc(C)cc2C)n1 | . | . | . | . | . | -[15.4 µM]
O=C(O)c1cccc(Cn2c(Cl)c(/C=N/NC(=O)c3ccccc3Cl)sc2=O)c1 | - | - | - | - | - | -
COc1ccc(CN=C2NN=C(c3cccc(OC)c3)CS2)cc1 | 82 | - | - | - | 42 | ?
O=C(O)Cc1ccc(N=Nc2c(O)c(C(=O)O)cc3ccccc23)cc1 | 133 | - | - | - | 56 | -
O=C(NCCc1ccc(Cl)cc1)c1ccc2c(c1)OCO2 | 83.4 | - | - | - | 43.0 | -
SMILES | Shiga toxin inh | RE007 growth inh | LmPK inh | Giardia FBPA inh | Cycloheximide cs | Tb PYK inh
COc1ccc(/C=C/c2cc(OC)cc(=O)o2)cc1 | 86 | . | . | - | 49 | .
Cc1cccc(-c2c3c(=O)n(C)c(=O)n(C)c3c3cnc4ccccc4n23)c1 | . | . | . | . | . | -
COc1ccc(-c2nc(CSCC(=O)N3CCN(c4cccc(C)c4C)CC3)c(C)o2)cc1OC | . | . | . | . | . | -
CN(c1ccccc1)c1ccc(/C=C(\CCC(=O)O)c2nc3ccccc3s2)cc1[N+](=O)[O-] | - | - | - | - | 16 | -
Cc1ccc(-c2csc(NC(=O)CSC3=NCCS3)n2)cc1 | 69.1 | -[3.69 µM] | - | - | 49.8 | .
CC1(C)C=C2C(=NN(c3ccccc3)C(N)=C2C#N)CO1 | - | - | - | 1.58µM | - | -
COc1cccc(Cn2c(=O)c(C)nc3cnc(N4CCOCC4)nc32)c1 | . | . | . | - | . | -
COc1ccc(-n2nc3ccc(NS(C)(=O)=O)cc3n2)cc1Cl | 35 | - | - | - | 9.6 | -
COc1ccc(C2OC(=O)CC2C(=O)NCc2ccc(Cl)cc2)cc1OC (stereo unspecified) | 85 | - | - | - | 34 | -
Cc1ccccc1C(c1c(C)n(C)n(-c2ccccc2)c1=O)c1c(C)n(C)n(-c2ccccc2)c1=O | . | . | . | . | . | -
